# Results published in PubChem BioAssay.
# “And” between values parts separate entries of the source, which are not always exact repeats. Equal entries are not always repeated. The source made the active and inactive calls.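 The calls were made as follows, unless noted: active = z-score of at least 1.8 in each of two replicates, scored against plate mean and spread of sample wells; inactive = the rest.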
# What was measured:
# [1] = P. berghei load reduction in hepatocytes – cell-based, HepG2, luciferase luminescence, HepG2 viability, primary screen (AID 624349; in the data active = parasite load remaining mostly below about 12%, no sharp cut-off; inactive = mostly above about 10%;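 also: 100% = mean of DMSO negative control wells on the same plate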); conditions: P. berghei liver stage in HepG2, luciferase luminescence, concentration not given here; parasite load remaining: stronger effect = lower value; viability: measured here: HepG2 viability without parasites
# [2] = Wnt pathway potentiators raising nuclear beta-catenin – imaging, WNT3A-conditioned medium, mouse C2C12, NPC library, primary screen (AID 1117326; in the data active = nuclear beta-catenin stimulation mostly above about 4.2%, no sharp cut-off; inactive = mostly below about 10%); conditions: stronger effect = higher value
# [3] = stimulators of insulin release from INS-1E, primary screen, cell-based, 5 mM glucose, NPC library (AID 1117329;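 active = compound raises insulin release from rat beta cells at 5 mM glucose, no numeric limit stated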); conditions: rat INS-1E insulin secretion, at 10 µM, stronger effect = higher value
# [4] = growth inhibition of GSK3B-pretreated HCT116 cells – cell-based, CellTiter-Glo, 0.2 to 20 µM (AID 1117336;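 active = compounds lowering colon cancer cell viability after pretreatment blocking the GSK3B kinase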); conditions: HCT116 viability after GSK3B inhibitor, at 20 µM, stronger effect = higher value
# [5] = inhibition of endothelial tube formation, primary screen, imaging, VEGF stimulated, CD31 staining, tube area, NPC library (AID 1117340;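 active = compound that reduces growth-factor-driven endothelial tube area in a mixed cell culture, no cutoff stated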); conditions: VEGF-stimulated ADSC/ECFC co-culture, at 10 µM, stronger effect = higher value
# [6] = GLP1 release stimulators, primary, NCI-H716, NPC library (AID 1117341;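 active = compound raises GLP1 secretion from the human gut endocrine cells, with no numeric limit stated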); conditions: NCI-H716 cells, at 10 µM, stronger effect = higher value
# [7] = HCT116 colon cancer cell growth inhibition, primary screen, CellTiter-Glo luminescence, NPC library (AID 1117342;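 active = compounds that lower survival of HCT116 colon cancer cells in the luminescence readout, no numeric limit stated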); conditions: at 20 µM (top of the series)
# [8] = reduced SW480 viability measured with CellTiter-Glo, NPC library, primary (AID 1117343;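 active = compounds that lower viability of the colon cancer cells in the luminescence readout, with no numeric limit stated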); conditions: CellTiter-Glo luminescence; at 20 µM (top of the series)
# [9] = NPC library primary testing for decreased DLD-1 cell viability via CellTiter-Glo (AID 1117346;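 active = compounds that lower survival of DLD-1 colon cancer cells in the luminescence readout, no cutoff given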); conditions: DLD-1 viability, CellTiter-Glo luminescence; at 20 µM (top of the series)
# [10] = EMT-state selective cytotoxicity in co-culture – imaging, PC-3E GFP, TEM4-18 mCherry, primary screen (AID 1345086;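 active = compounds killing one labelled cell type while sparing the other, by normalised counts and ratio limits, not self-fluorescent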;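 as to all read-outs here: cells exposed to compound for 72 h before imaging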;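 as to red/green cell ratio (normalised): normalised mesenchymal count divided by normalised epithelial count so high means epithelial killing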); conditions: PC-3E GFP / TEM4-18 mCherry co-culture, imaging cell counts, at 1 µM; for red/green cell ratio (normalised): actives lie on both sides
# [11] = MELAS cybrid and Rieske KO viability enhancers – cell-based, MELAS cybrids, Rieske KO mouse fibroblasts, CellTiter-Glo, primary screen (AID 1508586;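 active = mean z-score across replicates of 1.96 or higher in either the MELAS or the Rieske mutant cell line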;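 also: z relative to plate mean and SD of compound and empty wells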); conditions: low glucose
# [12] = biological target: NAD(+) hydrolase SARM1 (Homo sapiens) (UniProt Q6SZW1); test: blocking NAD cleavage by SARM1 SAM-TIR – cell lysate, NAD-Glo luminescence (AID 1508614;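 active = compound whose remaining NAD level is above about 45 nM, limit read from the data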;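 also: higher remaining NAD means stronger inhibition of SARM1 NADase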); conditions: SAM-TIR HEK293T lysate NADase, at 1 µM, stronger effect = higher value
# Chain of NAD(+) hydrolase SARM1 (Homo sapiens) (Q6SZW1 whole entry, looked up): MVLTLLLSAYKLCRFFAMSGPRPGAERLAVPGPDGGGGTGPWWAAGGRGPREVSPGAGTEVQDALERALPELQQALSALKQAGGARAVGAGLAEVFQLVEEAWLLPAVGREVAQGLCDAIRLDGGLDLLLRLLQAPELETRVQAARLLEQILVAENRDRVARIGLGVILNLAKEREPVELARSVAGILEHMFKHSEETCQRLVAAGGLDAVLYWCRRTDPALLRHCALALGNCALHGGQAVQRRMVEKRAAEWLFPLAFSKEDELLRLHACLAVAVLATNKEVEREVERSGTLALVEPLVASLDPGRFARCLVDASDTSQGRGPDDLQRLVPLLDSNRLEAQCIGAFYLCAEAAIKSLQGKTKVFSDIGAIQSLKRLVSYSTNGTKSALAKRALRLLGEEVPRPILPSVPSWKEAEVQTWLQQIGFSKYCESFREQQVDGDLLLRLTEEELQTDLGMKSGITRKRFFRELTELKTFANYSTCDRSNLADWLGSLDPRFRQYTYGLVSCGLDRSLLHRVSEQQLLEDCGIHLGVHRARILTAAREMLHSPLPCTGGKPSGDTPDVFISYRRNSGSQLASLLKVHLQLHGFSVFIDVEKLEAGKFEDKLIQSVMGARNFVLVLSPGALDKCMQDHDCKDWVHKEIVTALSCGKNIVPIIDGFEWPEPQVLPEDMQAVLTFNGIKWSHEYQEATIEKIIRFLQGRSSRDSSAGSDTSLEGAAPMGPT
# [13] = galactose survival enhancers in mitochondrial complex I cybrids – cell-based, galactose medium, ATP luminescence, primary screen (AID 1645843); conditions: complex I mutant cybrid cells, 72 h, stronger effect = higher value;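 also: positive z means more ATP and so rescue of galactose-driven cybrid death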
# [14] = yeast 75Q aggregation reduction – 75Q-TubU reporter (AID 1593); conditions: Yeast 75Q polyglutamine aggregation reporter
# [15] = blockers of cytochrome c efflux from mitochondria – biochemical, purified mitochondria (AID 1603); conditions: stronger effect = lower value;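 also: mouse liver mitochondria challenged with calcium chloride; signal normalized to the plate average as 100%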
# [16] = polyglutamine aggregate formation blockers (AID 1604); conditions: polyglutamine-induced protein aggregation inhibition assay; stronger effect = higher value; tested at 2.5 µM
# [17] = test system: Aerobactin synthetase IucA (Klebsiella pneumoniae hvKP1); test: IucA enzyme inhibition, primary screen, biochemical, Spectrum library (AID 1346200; call rule not given here;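 also: 100% = wells without compound and 0% = wells lacking enzyme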); conditions: malachite green pyrophosphate, A620, at 8 µM, stronger effect = lower value
# [18] = viability loss with induced miR-34 in A549 – imaging, A549 dox-inducible miR-34, nuclei and caspase counts, primary screen (AID 1347080;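 active = compounds whose cell count with miR-34 switched on is under 0.7 times the count with it off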); conditions: A549 miR-34 inducible, Hoechst nuclei count, 48 h
# [19] = biological target: Mitogen-activated protein kinase 7 (Homo sapiens) (UniProt Q13164); test: Gal4-ERK5 driven luciferase induction – cell-based, HTS, primary screen (AID 1508626;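 active = luciferase signal above three times the same-plate solvent-only control wells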;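 also: luciferase driven by Gal4-ERK5 fusion binding five Gal4 sites before minimal TATA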); conditions: HeLa Gal4-ERK5 transactivation, 18 h, at 5 µM, stronger effect = higher value
# Chain of Mitogen-activated protein kinase 7 (Homo sapiens) (Q13164 whole entry, looked up, the tested form may be a part): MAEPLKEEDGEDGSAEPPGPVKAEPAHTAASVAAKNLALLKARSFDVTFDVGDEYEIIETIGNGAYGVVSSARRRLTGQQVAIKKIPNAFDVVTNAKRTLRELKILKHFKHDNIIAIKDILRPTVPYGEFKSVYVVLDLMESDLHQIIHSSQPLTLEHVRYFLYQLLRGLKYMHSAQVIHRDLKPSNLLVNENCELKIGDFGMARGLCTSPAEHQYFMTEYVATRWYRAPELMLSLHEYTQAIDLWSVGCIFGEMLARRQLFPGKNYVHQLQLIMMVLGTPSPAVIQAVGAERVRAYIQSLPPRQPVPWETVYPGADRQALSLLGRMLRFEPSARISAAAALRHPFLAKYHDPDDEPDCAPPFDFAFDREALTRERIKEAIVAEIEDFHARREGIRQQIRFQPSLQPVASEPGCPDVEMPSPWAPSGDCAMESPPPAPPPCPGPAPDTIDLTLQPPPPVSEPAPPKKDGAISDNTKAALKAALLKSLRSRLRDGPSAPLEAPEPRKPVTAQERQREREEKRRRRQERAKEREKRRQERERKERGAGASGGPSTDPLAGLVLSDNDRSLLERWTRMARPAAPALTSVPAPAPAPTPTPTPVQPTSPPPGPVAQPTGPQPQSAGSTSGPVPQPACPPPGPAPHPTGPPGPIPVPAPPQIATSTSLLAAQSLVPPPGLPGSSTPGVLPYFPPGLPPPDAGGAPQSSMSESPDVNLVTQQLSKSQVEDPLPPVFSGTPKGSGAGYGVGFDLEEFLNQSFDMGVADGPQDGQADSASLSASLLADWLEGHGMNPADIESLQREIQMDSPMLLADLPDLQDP
# [20] = measured here: epithelial PC-3E GFP cell survival
# [21] = measured here: mesenchymal TEM4-18 mCherry cell survival
structure (smiles),measurement,setting,value
c1ccc2c(c1)OCC(C1=NCCN1)O2 (configuration not stated),parasite load remaining,[1],48.2% (inactive) and 42.6% (inactive)
same,viability,[1],92.9% and 100%
same,nuclear beta-catenin stimulation,[2]; at 10 µM,5.9% (inactive)
same,nuclear beta-catenin stimulation,"[2]; stimulation, at 2 µM",-1.4%
same,insulin secretion stimulation,[3],2.3% (inactive)
same,viability decrease,[4],14.1% (inactive)
same,tube area decrease,[5],-4.8% (inactive)
same,GLP1 secretion stimulation,[6],0.1% (inactive)
same,inhibition of viability,[7],17.5% (inactive)
same,viability decrease (inhibition),[8],33.2% (inactive)
same,viability decrease (inhibition),[9],-3.9% (inactive)
same,red/green cell ratio (normalised),[10],0.85 (inactive)
same,normalised cell number,[10]; [20],1.22
same,normalised cell number,[10]; [21],1.03
same,z-score,"[11]; MELAS cybrid survival, CellTiter-Glo 48 h, stronger effect = higher value",0.698 (inactive) and 0.759 (inactive)
same,z-score,"[11]; Rieske KO mouse fibroblast survival, CellTiter-Glo 72 h",-0.433 and -0.198
same,remaining NAD,[12],10 nM (inactive)
same,z-score,[13],-1 (inactive) and -0.91 (inactive) and -1.57 (inactive)
CCCC(C)C1(CC)C(=O)N=C(S)NC1=O (configuration not stated),score,[14],1.17
same,cytochrome c release ratio,[15],1.02
same,inhibition of aggregation,[16],30.6%
same,parasite load remaining,[1],29.3% (inactive)
same,viability,[1],123%
same,nuclear beta-catenin stimulation,[2]; at 10 µM,0.1% (inactive)
same,nuclear beta-catenin stimulation,"[2]; stimulation, at 2 µM",-0.3%
same,insulin secretion stimulation,[3],-0.2% (inactive)
same,viability decrease,[4],-5.2% (inactive)
same,tube area decrease,[5],-13.6% (inactive)
same,GLP1 secretion stimulation,[6],0.9% (inactive)
same,inhibition of viability,[7],-4.4% (inactive)
same,viability decrease (inhibition),[8],95.4% (active)
same,viability decrease (inhibition),[9],3.85% (inactive)
same,red/green cell ratio (normalised),[10],1.19 (inactive)
same,normalised cell number,[10]; [20],1.01
same,normalised cell number,[10]; [21],1.21
same,activity remaining,[17],91.6% (inactive)
same,fold change,[18]; stronger effect = lower value,0.92 (inactive)
same,fold change,[18]; measured here: relative caspase fold change +Dox/-Dox,4.02
same,cell count,"[18]; measured here: total cells with miR-34 induction, stronger effect = lower value",10900
same,cell count,[18]; measured here: total cells without miR-34 induction,11900
same,remaining NAD,[12],10 nM (inactive)
same,luciferase signal,[19],60 AU (inactive)
